Laboratory results from PubChem BioAssay AID449762 (Southern Research Specialized Biocontainment Screening …, 2010).
The whole screen tested about 330,000 compounds, of which about 1,900 (0.58%) were called active. About 4% were inconclusive and are not listed. The list is a sample of the results. Potency and affinity values are given separately. A number with no mark means an inactive call. Cut-off read from the data, not from the text of the source: inconclusive = inhibition above about 70% without an active follow-up result; inactive = below that.

test: M. tuberculosis growth inhibition, HTS (AID 449762);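 note: bacterial growth assessed after seven days of incubation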; conditions: M. tuberculosis H37Rv growth inhibition, 7H9 media; at 25 µM; active compounds read high

| SMILES | inhibition [%] |
| --- | --- |
| CC(=O)Nc1nc2ccccc2[nH]1 | -2.83 |
| O=C(Nc1nc2ccccc2[nH]1)C1CC1 | -4.47 |
| O=C1CC(=O)N(c2ccccc2)c2ccccc21 | 8.88 |
| O=C1CCCCC(=O)N(c2ccccc2)c2ccccc21 | 4.12 |
| COC(=O)c1ccsc1NC(=O)CCS(=O)(=O)c1ccc(Cl)cc1 | -2.4 |
| CCCCNC(=O)CSc1nc2c(sc(=S)n2-c2cc(Cl)ccc2OC)c(=O)[nH]1 | 2.82 |
| CCOc1ccc(OCCC(=O)OCC(=O)Nc2ccc(N3CCOCC3)cc2)cc1 | 8.74 |
| C=CCNCc1ccccc1[N+](=O)[O-] | 15 |
| Cc1c(C#N)c2ncnc(-c3ccccc3)c2n1-c1ccccc1 | -23.1 |
| COc1cccc2c1-c1c(O)cccc1C2=O | 6.4 |
| COC(=O)c1cc(C#N)c(=O)[nH]c1C | 4.68 |
| O=C(CSc1ccc(F)cc1)N1CCC(c2nc3ccccc3s2)CC1 | 3.87 |
| O=C(CSc1c(Cl)cccc1Cl)N1CCC(c2nc3ccccc3s2)CC1 | 6.33 |
| CN1CCC(OC(=O)COc2ccccc2)CC1 | -3.85 |
| Cc1ccc2c(c1)N(C(=O)CCC(=O)N1CCOCC1)CCO2 | -0.82 |
| O=S(=O)(c1cccs1)n1cccn1 | 0.03 |
| O=S(=O)(Nc1ccccn1)c1cccs1 | -1.52 |
| COc1ccccc1N(C)S(=O)(=O)c1ccc(C(=O)Nc2ccncc2)cc1 | 6.47 |
| Cc1nc2ccc(NC(=O)c3ccc(S(=O)(=O)N(C)C)cc3)cc2s1 | 3.86 |
| COc1ccc(N2CCN(S(=O)(=O)CCNC(=O)/C=C/c3ccccc3)CC2)cc1 | 7.56 |
| O=C(COC(=O)C1CC2CCCC(C1)C2=O)NNC(=O)c1ccccc1Br (configuration not stated) | -3.73 |
| O=C(COC(=O)C1CC2CCCC(C1)C2=O)NC(=O)c1ccccc1 (configuration not stated) | -2.77 |
| Cc1nn(CC(O)c2ccccc2)c(C)c1Br (configuration not stated) | -6.52 |
| O=C(Nc1nc2ccccc2n1Cc1ccc(Cl)cc1)c1ccco1 | 50.9 |
| CCn1c(NC(C)=O)nc2ccccc21 | 31.6 |

| SMILES | inhibition [%] |
| --- | --- |
| CCCn1c(NC(=O)c2ccccc2)nc2ccccc21 | -7.04 |
| CCC(=O)Nc1nc2ccccc2n1CCN(C)C | -8.02 |
| O=C(CSCc1ccc(Cl)cc1)Nc1ccc(S(=O)(=O)N2CCCCCC2)cc1 | 1.03 |
| CC1CCCC(NC(=O)CSc2nncs2)C1C (configuration not stated) | -10.3 |
| CCC(=O)c1ccc(OCC(=O)Nc2nc(-c3cccnc3)cs2)cc1 | 24.3 |
| COC1=CC2[C@@H]3Cc4ccc(OC)c(O)c4[C@]2(CCN3C)CC1=O (some centres not stated) | 6.39 |
| CC(C)=CCC/C(C)=C/CNC(=O)CC1C[C@H](C(=O)N2CCCCC2)[C@@]2(C)c3[nH]c4ccccc4c3CCN2C1=O (some centres not stated) | -1.03 |
| Cc1cccc(NC(=O)C2Cc3ccccc3O/C2=N\O)c1 (configuration not stated) | 0.7 |
| CC(C)C(=O)N[C@H]1CCC2C3CC=C4C[C@@H](O)CC[C@]4(C)C3CC[C@@]21C (some centres not stated) | 4.73 |
| CN(C)CCN[C@H]1CCC2C3CC=C4C[C@@H](O)CC[C@]4(C)C3CC[C@@]21C (some centres not stated) | 1.3 |
| CCCCn1c(N)c(N(CC(C)C)C(=O)CCCc2nc3ccccc3c(=O)[nH]2)c(=O)[nH]c1=O | 0.43 |
| Cc1cc(NC(=O)CCC(=O)N(CC(=O)NC2CCCC2)c2ccc3c(c2)OCCO3)no1 | -6.7 |
| CCC(=O)Nc1c2c(nn1-c1ccc(OC)cc1)CSC2 | 1.36 |
| COc1ccc(-n2nc3c(c2NC(=O)CCCl)CSC3)cc1 | 5.23 |
| CC(=O)N(c1ccc(Cl)cc1)c1cn(C(C)=O)c2ccccc12 | 8.81 |
| CC(=O)n1cc(CO)c2ccccc21 | -8.42 |
| COc1ccccc1N1CCN(C(=O)CCCn2nc(C)c([N+](=O)[O-])c2C)CC1 | 2.97 |
| CCOc1ccc(C(=O)Nn2cnnc2)cc1 | 7.03 |
| O=C(N/N=C/c1sc(=O)[nH]c1-[n+]1ccccc1)c1ccccc1[O-] | -8.63 |
| CCOc1ccc(N2CC(=O)N(c3ccc(OCC)cc3)CC2=O)cc1 | -4.6 |
| CCOc1ccc(N2C(=O)CNC2=S)cc1 | 0.76 |
| O=C(COc1ccc(Br)cc1)c1ccc2c(c1)CCCC2 | 2.77 |
| COc1cc(CN2CCC(n3nccc3NC(=O)c3ccccc3OC)CC2)ccc1F | 7.24 |
| COc1cc(NC(=O)CN2CCN(c3ccccc3O)CC2)c(C)cc1[N+](=O)[O-] | -10.9 |
| Cc1ccc(COc2ccsc2-c2n[nH]c(=S)n2C)cc1 | -10.5 |

| SMILES | inhibition [%] |
| --- | --- |
| CN(C)C(=O)CSc1nc2ccc(C(=O)c3ccccc3)cc2[nH]1 | 1.68 |
| O=C(c1cccc([N+](=O)[O-])c1)N1CCOCC1 | 5.5 |
| O=C(c1cccc(Cl)c1)N1CCN(c2ccc(N3CCOCC3)nn2)CC1 | 0.55 |
| COc1ccc(N2CCN(C(=O)C3CC(=O)N(c4ccc(C)cc4)C3)CC2)cc1 (configuration not stated) | 5.21 |
| COc1cccc(CC2(CO)CCCN(Cc3ccccc3-c3ccco3)C2)c1 (configuration not stated) | 5.57 |
| COc1cccc(C(=O)Nc2cccc(NC(=O)c3cccs3)c2)c1 | 0.1 |
| S=c1[nH]nc(-c2ccncc2)n1/N=C/c1cn(-c2ccccc2)nc1-c1ccccc1 | 1.85 |
| O=C(CC1C(=O)NCCN1Cc1ccoc1)NCCc1ccc(Cl)cc1 (configuration not stated) | -3.28 |
| COC(=O)C1CSC(c2ccc(Cl)cc2)N1C(=O)c1ccccc1 (configuration not stated) | 3.7 |
| Cc1ccnc(N2CCC(C(=O)Nc3ccc4c(c3)OCO4)CC2)n1 | -6.75 |
| CCCn1nnnc1NC(=O)COc1ccc(Cl)c(C)c1 | 0.41 |
| CCCn1nnnc1NC(=O)c1cc(Br)ccc1OC | 14.5 |
| O=C(COC(=O)COc1ccccc1)Nc1cccc([N+](=O)[O-])c1 | -0.12 |
| COc1cc(OC)c(OC)cc1CCC(C)NC(=O)Cc1ccccc1 (configuration not stated) | 2.6 |
| CC(CCc1ccc(O)cc1)NCCC(c1ccccc1)c1ccccc1 (configuration not stated) | 64.6 |
| CCOc1ccc(NC(=O)NNC(=O)C2CCC(C(C)(C)C)CC2)cc1 (configuration not stated) | -6.75 |
| O=C(O)CCC(=O)Nc1ccccc1Oc1ccccc1 | -2.18 |
| Cc1cc(C)cc(NC(=O)c2cccc(C(=O)Nc3cc(C)cc(C)c3)n2)c1 | 5.97 |
| CN1C2CCC1/C(=C\c1ccccc1F)C(=O)/C2=C/c1ccccc1F | 5.25 |
| CN1C2CCC1/C(=C/c1cccn1C)C(=O)/C2=C\c1cccn1C | 10.6 |
| C=CCOc1ccc(CNCC2CCCO2)cc1 (configuration not stated) | -1.36 |
| Cc1noc(C)c1CSCC(=O)N(CC(C)C)c1c(N)n(Cc2ccccc2)c(=O)[nH]c1=O | -5.68 |
| CC(=O)Nc1ccc(N2C(=O)c3ccc(S(=O)(=O)c4ccc(C(=O)O)cc4)cc3C2=O)cc1 | -2.44 |
| COc1ccc(C(=O)ON=C2C=C(C)C(=O)C(C)=C2)cc1 | 63.5 |
| COc1ccc(S(=O)(=O)N=C2C=C(C)C(=O)C(C)=C2)cc1 | -12.4 |

| SMILES | inhibition [%] |
| --- | --- |
| Cc1cc(C)n(C(=O)c2ccc(S(=O)(=O)N3CCOCC3)cc2)n1 | -3.21 |
| COc1ccccc1NC(=O)COC(=O)/C=C/c1ccc(OC)c(OC)c1 | 24.8 |
| COc1ccccc1OCCNC(=O)/C=C/c1ccc([N+](=O)[O-])cc1 | 2 |
| Cn1c(=O)[nH]c(=O)c2c1nc(NCCCO)n2CCOc1ccccc1 | -8.75 |
| O=C(c1cc2ccccc2o1)N(Cc1nnc(-c2ccccc2Cl)o1)C1CC1 | -0.85 |
| O=C(C1=COCCO1)N(Cc1nnc(-c2ccccc2Cl)o1)C1CC1 | 1.25 |
| CCOC(=O)N1CCN(C(=O)c2cc3ccc(OC)cc3[nH]2)CC1 | -1.51 |
| COc1ccc(C(=S)N2CCC(C(N)=O)CC2)cc1Br | -5.29 |
| CC1CCCC(C)N1CC(O)COc1ccc(Cl)cc1 (configuration not stated) | -8.81 |
| COc1cc(OC)c(C(=O)/C=C/c2ccc(OCc3ccccc3)c(OC)c2)c(OC)c1 | 55.4 |
| COc1ccc(-c2cc(=Nc3ccc(C)cc3)c3ccccc3o2)cc1 | 18.3 |
| CCOc1ccc(N=c2cc(-c3ccc(OC)cc3)oc3ccccc23)cc1 | 2.75 |
| Nc1ccc(C(=O)OCCCc2nc3ccccc3[nH]2)cc1 | 2.21 |
| Nc1ccc(C(=O)OCc2nc3cc4ccccc4cc3[nH]2)cc1 | 3.37 |
| C/C=C(\C)CN1CCCC(CO)(Cc2ccccc2)C1 (configuration not stated) | 12.6 |
| Cc1nc(SCC(=O)N2CCNC2=O)c2ccccc2n1 | 0.14 |
| CCCCCCNC(=O)C(C#N)c1nc2ccccc2nc1N1CCOCC1 (configuration not stated) | 1 |
| N#CC(C(=O)NCCc1ccccc1)c1nc2ccccc2nc1N1CCOCC1 (configuration not stated) | 4.18 |
| CCCc1cc(=O)[nH]c(SCC(=O)c2cc(C)n(C)c2C)n1 | 2.23 |
| Cc1sc2c(c1C)CN(C(C)(C)C)CN2C(=O)c1ccccc1 | -8.66 |
| COc1ccc(N2CCN(c3nc(NCCc4ccc(OC)c(OC)c4)nc(OC)n3)CC2)cc1 | -2.33 |
| COc1ccc(CCNc2nc(N3CCOCC3)nc(N3CCOCC3)n2)cc1OC | -5.04 |
